Measured values from the supplement of paper PMC3334620.
In all, about 33,000 sequences were measured (“E-score (-0.5 to 0.5)”: median about -0.0014, highest 2% from about 0.25 on). This is one part of a sample in which the highest values are shown more often than they occur.

Each sequence was assayed against T1, Cad1 (UniProt P24813) (assay: PBM E-score (8-mer binding enrichment) (E-score (-0.5 to 0.5)); higher = stronger / more preferred TF binding). Details: protein concentration: 100 nM; construct: GST-full length.
T1 sequence: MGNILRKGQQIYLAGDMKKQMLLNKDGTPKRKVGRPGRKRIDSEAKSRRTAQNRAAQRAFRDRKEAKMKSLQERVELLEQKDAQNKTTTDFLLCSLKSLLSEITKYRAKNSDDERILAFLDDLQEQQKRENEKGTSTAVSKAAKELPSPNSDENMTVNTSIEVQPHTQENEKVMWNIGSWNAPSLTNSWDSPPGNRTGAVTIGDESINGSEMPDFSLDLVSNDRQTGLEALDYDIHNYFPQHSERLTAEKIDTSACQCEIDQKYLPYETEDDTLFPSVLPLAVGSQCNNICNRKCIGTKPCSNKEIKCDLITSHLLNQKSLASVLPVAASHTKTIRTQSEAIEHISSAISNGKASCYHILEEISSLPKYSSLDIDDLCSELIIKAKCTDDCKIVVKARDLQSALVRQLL
Experimental: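 Universal 'all 10-mer' protein binding microarrays (Agilent AMADID 015681) probed with GST-tagged S. cerevisiae TFs (full-length or DBD) made by in vitro transcription/translation (PURExpress), about 100-200 nM. Bound TF was detected with fluorescent anti-GST. Each ungapped 8-mer (which stands for itself and its reverse complement) is scored by the PBM enrichment score (E-score), a modified Wilcoxon-Mann-Whitney statistic from -0.5 to +0.5, computed with the Universal PBM Analysis Suite. Scale: above 0.35 generally sequence-specific binding.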

Row | Sequence | PBM E-score
1 | CGCACTTC | -0.184
2 | CGCTATTA | 0.253
3 | AGAACAAA | 0.247
4 | CTTAATTA | 0.152
5 | GTATTGCA | -0.0639
6 | AAAATGGG | -0.157
7 | CGAAAAGC | -0.143
8 | ATCGATTA | 0.275
9 | ACAATTGG | -0.0197
10 | AAATTTGT | 0.277
11 | AGCAACCA | 0.0389
12 | CGATTCTC | 0.0405
13 | ACCCGCGT | -0.00317
14 | CCTATTAC | -0.0089
15 | GACAAGAA | 0.0396
16 | CATATTAC | 0.225
17 | CCCGCTCC | -0.37
18 | CGGACGAC | -0.0294
19 | CAGCTGAC | 0.182
20 | AGTGATGC | -0.0338
21 | ATTGGTCC | 0.0438
22 | AGTAAACA | 0.182
23 | ACTAACAT | 0.255
24 | AGTTAAAA | 0.14
25 | AATTTTAA | 0.249

Row | Sequence | PBM E-score
26 | AAATTCCA | 0.308
27 | CTGCGCTA | 0.0362
28 | AAATCCTC | -0.0802
29 | AATTGGTC | 0.0715
30 | AAGTTGAG | 0.0317
31 | ATCTTTCC | 0.0734
32 | AGCAGATC | 0.256
33 | ATTCAAGA | 0.0376
34 | CGCTTCTC | -0.0668
35 | CCCGCCGC | -0.0389
36 | AGTGCGTC | -0.0502
37 | ATTACACG | 0.0358
38 | GGACCACA | 0.137
39 | ACTCTAAG | -0.094
40 | TACTAGAA | 0.0443
41 | ATTGTCCC | -0.0923
42 | ATGTGGCC | -0.0491
43 | AATATAAT | 0.18
44 | TAATGATA | 0.251
45 | AGATTACT | 0.184
46 | TATGCGCA | 0.0953
47 | CTACTACA | 0.196
48 | AGACATAA | 0.0308
49 | GACGCTGA | 0.0912
50 | AGTAAGGG | 0.0236

Row | Sequence | PBM E-score
51 | CTAACGGC | 0.00942
52 | GTAATTAC | 0.33
53 | GTCAGCAC | 0.261
54 | AATCCGGG | -0.0636
55 | TTATATAA | 0.427
56 | CTTCAATC | -0.066
57 | AATTACTA | 0.32
58 | GGAATGAC | -0.179
59 | TTAGCTAA | 0.298
60 | TAATCCCA | -0.0386
61 | ACTAGATA | 0.0286
62 | CGGGACTA | -0.22
63 | AAGAAGCG | -0.184
64 | AGCTCGCA | 0.0143
65 | GTCAGCAA | 0.295
66 | AGTTTGTG | -0.0199
67 | TATTATAA | 0.185
68 | CTAACCTA | -0.129
69 | GAATTAAA | -0.0332
70 | CCAACTGG | 0.025
71 | CAGCGCGG | 0.112
72 | GGGTCCGA | -0.21
73 | TAATATTA | 0.424
74 | CAGCTCGA | 0.0283
75 | CTTGCTAC | -0.0445

Row | Sequence | PBM E-score
76 | GATCGCGA | 0.132
77 | GCGAAATA | -0.0552
78 | CTCAGCAC | 0.0326
79 | CGAAAATA | 0.163
80 | CTCTGGGA | -0.252
81 | ATATTACC | 0.28
82 | CTTTAATA | 0.218
83 | GCGCGTAA | 0.293
84 | ACCTTTAG | -0.142
85 | GCGCAGTA | 0.149
86 | GCGCGTCA | 0.0818
87 | ACCGTCAC | -0.176
88 | GAGAGCCC | -0.458
89 | ATTACAAA | 0.425
90 | CATTACTA | 0.25
91 | TCCACGGA | 0.282
92 | CTCCCGCC | -0.163
93 | CCGTTGGA | -0.182
94 | CCCGCGGC | 0.0319
95 | CTTACGTC | -0.0353
96 | CTGCTCAC | -0.0643
97 | ATTGATTG | 0.133
98 | CTAATCGC | 0.0731
99 | ACATATAT | 0.155
100 | GGGCAACA | -0.0207

Row | Sequence | PBM E-score
101 | GCTGAACC | -0.0931
102 | CCCTACCG | -0.112
103 | GCGGAAGC | 0.0712
104 | GGTGGGTA | -0.0656
105 | GCTAAGCC | -0.109
106 | AAATTTGA | 0.325
107 | CCGCCCTA | -0.00222
108 | AATCGCGA | 0.196
109 | GTAAATTA | -0.053
110 | CGCCAACA | 0.157
111 | GCCAACAA | -0.0504
112 | CAGATCGC | -0.038
113 | CTCCTACC | -0.236
114 | AAGGCACA | -0.0665
115 | CTCGCGAG | 0.279
116 | CTCAATGC | -0.134
117 | AAACGGAC | -0.00593
118 | AAGTCTAG | -0.155
119 | AAACGTTG | -0.0452
120 | GGCATAAC | 0.0911
121 | AGAATTAT | 0.191
122 | GGCTTAAC | 0.0615
123 | AAGCGCGA | 0.101
124 | AACACAGC | 0.281
125 | AGGAAGTC | -0.225

Row | Sequence | PBM E-score
126 | GATTGTCA | 0.117
127 | AATTAGTG | 0.316
128 | ATTTTATG | 0.255
129 | CCCTGTGA | -0.161
130 | ATCCTAGA | -0.0558
131 | GCTGACCC | -0.145
132 | AGCTATCA | 0.118
133 | CGAATACC | -0.104
134 | GGGCAGTA | -0.0606
135 | CATCGATA | 0.149
136 | GCAAATCA | 0.101
137 | GCTGACCA | 0.252
138 | AGCGATGG | -0.0366
139 | AAATCCAA | 0.115
140 | CGTATTAG | 0.165
141 | ATTACATA | 0.296
142 | GGCGGTAA | 0.045
143 | ACCATCTG | -0.0991
144 | AACTAATA | 0.351
145 | AGAAGAAT | -0.0672
146 | GATAATTA | 0.297
147 | GGCGCGCC | 0.172
148 | CAAGTCCA | -0.0962
149 | ATGGGACC | -0.00547
150 | AGCTATTC | -0.215

Row | Sequence | PBM E-score
151 | AGGTGTAG | -0.128
152 | CACAGGAG | 0.0278
153 | ATCCGTAC | 0.177
154 | GATAGTAA | 0.156
155 | AGTACGCC | -0.293
156 | CTGGCTGC | -0.0751
157 | GATATTAC | 0.293
158 | AAACAAAA | -0.0143
159 | CCAGGCGC | -0.0648
160 | CCAAGACC | -0.0342
161 | CACGCGAA | 0.0527
162 | GTATCTGA | 0.0184
163 | AGTTAGTC | -0.0819
164 | TAGTATCA | 0.265
165 | CTATAGCA | -0.0148
166 | AAACTCAG | -0.00451
167 | ACAATAGA | -0.144
168 | CCACGTGC | 0.00023
169 | CCAGGAAG | -0.131
170 | AAGTAACA | 0.0629
171 | CGAACTGA | -0.17
172 | ATAGATAA | 0.125
173 | AGTTCATG | 0.265
174 | AGTAAGCG | 0.338
175 | CTGACAAC | 0.0707

Row | Sequence | PBM E-score
176 | TAATACTA | 0.303
177 | CCTCCATC | -0.237
178 | GCATCATA | 0.296
179 | CATCTGGA | -0.165
180 | GGTTTCAC | 0.00803
181 | TACAAATA | 0.185
182 | TAGCCGAA | -0.0837
183 | ATGTCACC | 0.0545
184 | AAATAAAG | -0.0232
185 | AATATTTG | 0.255
186 | CACGAAAA | 0.161
187 | ATTAATGA | 0.306
188 | CCCAGCAA | -0.0856
189 | CATTTTAC | 0.198
190 | AGCTTACA | 0.351
191 | TTAGTAAA | 0.339
192 | ATCCCAAT | -0.122
193 | AAATAGTC | -0.0981
194 | CGCGCGAA | 0.175
195 | TAAATATA | 0.277
196 | AGTCTCAT | -0.0485
197 | CACTTCGG | -0.0116
198 | GTAAGCAA | 0.345
199 | GAACTCGA | 0.0968
200 | AAATCGAA | -0.156

Row | Sequence | PBM E-score
201 | ATTGGCTC | 0.0265
202 | AGCTCGAA | 0.151
203 | CTTCCGGA | 0.0325
204 | ATAATCAT | 0.252
205 | AGCTATTA | 0.0722
206 | AAAGGACT | -0.224
207 | CTGACAAG | 0.101
208 | TGGAACAA | 0.144
209 | TTGACAAA | 0.294
210 | AAACCCAG | 0.0892
211 | AGAGACCT | -0.104
212 | ACAAAGTA | 0.193
213 | ATTTCTCA | 0.0134
214 | AGAAATTA | 0.296
215 | AGGACCCA | -0.22
216 | GTCAGACA | 0.116
217 | CTATTTGC | -0.0458
218 | AAATCGGG | 0.0578
219 | CGCGATTC | 0.268
